Assay outcomes deposited in PubChem BioAssay by National Center for Advancing Translational Sciences (NCATS).
Sampled rows, rich in hits. Any-hit rate of the full collection: about 3.2%.
Tau ThT inhib: qHTS for Inhibitors of Tau Fibril Formation, Thioflavin T Binding. recombinant tau K18 P301L, heparin-induced fibrillization, ThT fluorescence. Potency, µM (top dose mostly 57.4 µM), hits mostly inhibitors. 270,000 compounds, 2.1% hits. AID 1460, 2008; note: nearly all actives have a fitted effect of over 55% in size
Target sequence (P10636 561-689 P618L limits assumed): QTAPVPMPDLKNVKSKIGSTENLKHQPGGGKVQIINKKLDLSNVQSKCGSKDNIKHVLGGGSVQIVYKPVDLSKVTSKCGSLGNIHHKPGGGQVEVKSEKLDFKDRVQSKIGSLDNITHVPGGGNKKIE
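Tau K18 P301L fragment (15 uM unlabeled plus 0.24 uM Alexa 594-labeled) in 100 mM sodium acetate pH 7 with compound, fibrillization induced by 20 uM heparin for 6 hr at 37 C. Thioflavin T (30 uM) added, fluorescence read after 1 hr (ex 450, em 510 nm).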
CBFb RUNX1 block: qHTS Assay for Compounds Blocking the Interaction Between CBF-beta and RUNX1 for the Treatment of Acute Myeloid Leukemia; Runt-related transcription factor 1 (Homo sapiens) + Core-binding factor subunit beta …; Potency, µM (top dose mostly 59.8 µM), usual class: inhibitors; AlphaScreen CBFb-His/RUNX1-biotin binding, biochemical; 230,000 tested, under 10 active
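AlphaScreen proximity signal reports loss of binding between His-tagged CBF-beta and biotin-labelled RUNX1, each at 30 nM. Proteins are pre-associated for 20 minutes, compounds added for 15 minutes, then beads for 90 minutes, all at ambient temperature.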
KDM4E inh: qHTS Assay for Inhibitors of Human Jumonji Domain Containing 2E (JMJD2E) | Lysine-specific demethylase 4E (Homo sapiens), B2RXH2 | JMJD2E catalytic domain, FDH-coupled NADH fluorescence (FDH is formaldehyde dehydrogenase) | Potency, µM (titrated, usually from 57.1 µM), hits mostly inhibitors | 230,000 compounds, 1.6% hits | AID 2147, 2009; active = well fitted inhibition curve with a large enough effect, not every such curve was filed as active; inconclusive = small, poorly fitted or top-dose-only effect, or another doubt; inactive = no such curve, though single readings can be large or run the other way; note: nearly all actives have a fitted effect of over 50% in size
Target sequence (B2RXH2 1-337 limits assumed): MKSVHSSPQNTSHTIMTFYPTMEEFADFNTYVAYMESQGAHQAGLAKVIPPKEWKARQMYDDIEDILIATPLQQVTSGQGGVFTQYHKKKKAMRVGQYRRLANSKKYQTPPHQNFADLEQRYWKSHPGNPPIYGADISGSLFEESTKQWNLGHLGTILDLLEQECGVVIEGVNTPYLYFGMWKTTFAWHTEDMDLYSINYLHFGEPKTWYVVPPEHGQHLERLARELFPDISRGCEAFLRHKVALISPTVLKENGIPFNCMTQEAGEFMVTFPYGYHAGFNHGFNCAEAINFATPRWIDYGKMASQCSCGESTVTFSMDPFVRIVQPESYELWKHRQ
Tau fluor counter: Counterscreen qHTS for Inhibitors of Tau Fibril Formation, Fluorescence Polarization; tau K18 P301L (four-repeat tau fragment) Alexa594 fluorescence, heparin fibrillization; Potency, µM (highest dose often 57.7 µM); 280,000 compounds, 0.93% hits; AID 1463, 2008; note: nearly all actives have a fitted effect of over 55% in size
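Human K18 P301L tau (15 uM unlabeled plus 0.24 uM Alexa 594-labeled, final) in 100 mM sodium acetate pH 7 was mixed with compound and 20 uM heparin and incubated 6 hr at 37 C.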
Tau fibril FP: qHTS for Inhibitors of Tau Fibril Formation, Fluorescence Polarization; 280,000 compounds, 0.39% hits; K18 P301L tau heparin fibrillization, Alexa594 FP, 6 h; AID 1468, 2008; Microtubule-associated protein tau (Homo sapiens), P10636; Potency, µM (highest dose often 57.7 µM), usual class: inhibitors; note: nearly all actives have a fitted effect of over 55% in size
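Recombinant K18 P301L […], labeled with Alexa 594 at 0.24 uM over 15 uM unlabeled; heparin inducer 20 uM final; 37 C, 6 hr; FP endpoint.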
Lamin A splicing: qHTS Assay for Modulators of Lamin A Splicing. HeLa LMNA splicing GFP/RFP minigene ratio, 48 h. Potency, µM (series often up to 46.1 µM), actives largely listed as inhibitors. 200,000 compounds, 0.01% hits. AID 1487, 2009; active = well fitted inhibition curve with a large enough effect in the signal ratio, with a control signal flat, not every such curve was filed as active; inconclusive = small, poorly fitted or top-dose-only effect, or effect the other way, or a change in a side signal; the % refers to the signal ratio
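S3 HeLa stable clones carrying a lamin A-EGFP splicing minigene plus DsRed2 were seeded at 600 cells/well in Opti-MEM with 2% FBS, pin-dosed and incubated 48 h at 37°C. Acumen cytometry (488 nm) gave the GFP/RFP total-intensity ratio.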
Numbers stand for hits; . = inactive; ? = inconclusive; / = no result shown; ! = a repeat was not active; [ ] = remark or other dose. Unless noted, calls come from the whole dose curve; as a rule, active = well fitted curve in the direction sought with a large enough effect; inconclusive = small, poorly fitted or top-dose-only effect, or another doubt; inactive = no such curve, though single readings can be large; an effect the other way counts as inactive or inconclusive.

SMILES	Tau ThT inhib	CBFb RUNX1 block	KDM4E inh	Tau fluor counter	Tau fibril FP	Lamin A splicing
CCc1ccc2c(c1)C1(NN=C(c3ccc(C)cc3)S1)C(=O)N2 (stereo unspecified)	?	.	?	?	.	?
O=C(Nc1ccc(O)c2c(=O)cc(-c3ccccc3Cl)oc12)c1ccc(Br)cc1	14.1µM	.	/	.	.	/
COc1cc(OC)c(OC)cc1/C=N/NC(=O)c1cc(-c2cccn2C)n[nH]1	13µM	.	?	?	.	.
CCOc1ccc(S(=O)(=O)NCc2cccnc2)cc1C	.	.	.	.	.	/
COc1ccc(Nc2nc(-c3cccs3)cs2)c(OC)c1	11µM	.	?	16µM[quencher]	.	.
O=C(Nc1ccc(Nc2ccccc2)cc1)c1ccc(Br)o1	8.9µM	.	.	14µM[quencher]	?	?
N#CCC(=O)Nc1ccc(C(=O)OCC(=O)Nc2ccccc2Sc2ccccc2)cc1	.	.	.	?	28µM	/
CCCCN(CCCNC(=O)c1cc(Nc2cccc(SC)c2)nc2ccccc12)Cc1ccccc1	?	/	/	1.78µM[quencher]	?	/
CC(C)CCn1c(O)c(N=Nc2ccccn2)c2ccccc21	?	.	.	.	.	?
CN(C)c1ccc(N=Nc2ccccc2C(=O)OCC(=O)N2CCCC2)cc1	12.6µM	?	.	.	.	.
COc1cccc(/C=C2/SC(=S)N(CC(=O)Nc3nnc(C)s3)C2=O)c1	1.3µM	.[2.36 µM]	.	?	?	.
COc1ccc(C(=O)N/N=C/C(C)c2ccccc2)cc1OC (stereo unspecified)	.	.	.	.	.	.
COc1ccc(Nc2nc(N)c([N+](=O)[O-])c(NCc3ccccc3)n2)cc1	?	.	.	14µM[quencher]	.	/
CCn1c(CN2CCOCC2)nc2cc(NC(=O)c3cccc([N+](=O)[O-])c3)ccc21	.	/	/	.	.	.
CCN1CCN(c2ccc(NC(=O)c3cccc(OCc4ccccc4)c3)cc2)CC1	.	.	.	.	.	.
CCCCS(=O)(=O)N1CCc2nc(COc3ccccc3)c3c(c2C1)CO[C@@H](C)C3	.[11.5 µM]	.[13.1 µM]	.[11.4 µM]	.[11.6 µM]	.[11.6 µM]	.[9.22 µM]
COc1ccc(Nc2nc(-c3cccs3)nc3ccccc23)c(OC)c1	?	?	?	10µM[quencher]	.	?
COc1cc(/C=C2\SC(=O)N(Cc3ccc(F)cc3)C2=O)cc([N+](=O)[O-])c1O	14µM	.	.	.	.	?
Nc1ccc(N2CCN(c3ccc(F)cc3)CC2)cc1	12.6µM	?	.	?	.	?
COc1ccc2[nH]cc(/C=N/NS(=O)(=O)c3ccc(C)cc3)c2c1	?	.	.	13µM[quencher]	.	/
COC(=O)c1cccc(NC(=O)Nc2ccc(Cl)c(Cl)c2)c1	?	.	.	?	13µM	.
CC[C@H](C)[C@H](NC(=O)[C@H](CCC(=O)O)NC(=O)CNC(=O)[C@@H](NC(=O)[C@H](CCC(=O)O)NC(=O)[C@H](CCC(=O)O)NC(=O)[C@H](CC(C)C)NC(=O)CNC(=O)[C@@H]1CCCN1C(=O)[C@H](CCC(=O)O)NC(=O)[C@@H](N)[C@@H](C)O)C(C)C)C(=O)N[C@@H](CCC(=O)O)C(=O)N[C@@H](CCC(N)=O)C(=O)N[C@@H](CCCCN)C(=O)N[C@@H](CCC(N)=O)C(=O)N[C@@H](CC(C)C)C(=O)N[C@@H](CCC(N)=O)C(=O)O	/	.	/	/	/	/
O=C(Nc1nc(=S)ss1)c1ccc(Cl)cc1Cl	32µM	.	.	.	?	.
COc1ccc(NC(=O)CN2CCCN(S(=O)(=O)c3ccc(Br)cc3)CC2)c(OC)c1	?	/	/	.	.	/
CC1=CC(C)(C)Nc2cc(C)c(C)cc21	?	.	11.2µM	.	.	?
SMILES	Tau ThT inhib	CBFb RUNX1 block	KDM4E inh	Tau fluor counter	Tau fibril FP	Lamin A splicing
COc1ccc(-c2ccc3c(N)c(C(=O)c4ccc(OC)c(OC)c4)sc3n2)cc1	?	.	.	?	.	.
O=C(O)c1ccc(-c2ccc(/C=C3\NC(=O)N(Cc4ccc(Cl)cc4)C3=O)o2)cc1Cl	28.2µM	?	?	.	?	?
CCOC(=O)CN(Cc1cc(OC)cc(N(C)C)c1OC)C(=O)C1CC(CO[Si](C)(C)C(C)(C)C)=CN1C(=O)OC(C)(C)C (stereo unspecified)	/	.	/	/	/	/
COc1ccnc(CSC(N)=Nc2cccc(C(F)(F)F)c2)c1	18µM	.	?	?	?	?
O=C(Nc1ccc(F)c(Cl)c1)N1CC=C(c2c[nH]c3ccccc23)CC1	6.3µM	/	/	7.9µM[quencher]	?	/
CC1=NOC(=O)/C1=C\c1ccc(-c2ccc(Cl)cc2Cl)o1	20µM	.	.	?	.	?
O=C1c2ccccc2C(=O)c2c1cccc2N1CCCC1	14.1µM	.	.	?	?	.
Cc1ccc(-n2ncc(C(=O)N3CCN(C4CCCCC4)CC3)c2C2CCN(C(=O)OC(C)(C)C)CC2)cc1C	.	/	/	.	.	.
O=[N+]([O-])c1ccc(N=NNc2ccccc2)cc1	8.91µM	.	.	14.1µM[quencher]	.	/
Cc1ccc(-c2nnc(Nc3cccc(Br)c3)c3ccccc23)cc1S(=O)(=O)N1CCCCC1	.	/	/	.	?	/
COC(=O)[C@@H]1C2CC3c4[nH]c5cc(OC)ccc5c4CCN3CC2C[C@H](OC(=O)c2cc(OC)c(OC)c(OC)c2)C1OC (stereo partly specified)	?	?	?	?	.	/
Cc1ccc(N2C(=O)[C@@H]3[C@H](C2=O)C2c4ccccc4C=CN2[C@@H]3C(=O)c2ccco2)cc1 (stereo partly specified)	25µM	.	.	.	?	.
CCOC(=O)c1c(C)oc2c1c(C(c1ccncc1)N1CCOCC1)c(O)c1ccccc12 (stereo unspecified)	14µM	.	?	?	.	?
CN(C)c1ccnc(C(=O)O)c1	.	.	2.8µM	.	.	/
COC(=O)C(Nc1ccccc1Cl)(c1cc(C)c(O)c(C)c1)C(F)(F)F (stereo unspecified)	.	.	.	?	?	.
Oc1cc2c(c(Cl)c1O)CCNCC2c1ccccc1 (stereo unspecified)	.	.	13µM	.	.	?
COC(=O)c1ccc(NC(=O)Nc2ccc(F)c(Cl)c2)cc1	?	.	.	?	16µM	.
COc1ccc(-n2c(-c3ccco3)nc3c(cnn3-c3ccccc3Cl)c2=O)cc1	.	/	/	.	.	/
CCN(CC)S(=O)(=O)c1ccc(C(=O)NCCSc2c(-c3ccc(F)cc3)[nH]c3ccccc23)cc1	.	/	/	4.5µM[quencher]	.	/
Cc1cc(C)nc(NS(=O)(=O)c2ccc(NC(=O)c3ccccc3O)cc2)n1	.	/	/	.	.	/
Cc1ccc(NC(=S)NCc2ccccc2)cc1S(=O)(=O)N1CCCCC1	.	.	.	12.6µM[quencher]	20µM	/
Cc1nn(-c2cccc(Cl)c2)c2c1C(c1ccncc1)C(C#N)=C(N)O2 (stereo unspecified)	?	?	?	?	.	?
COC/C=C/C1=CC2=CC(=O)C(C)(OC(=O)c3cnc4ccccc4n3)C(=O)C2=CN1c1ccc(CO)cc1 (stereo unspecified)	.[11.5 µM]	.[13.1 µM]	.[11.4 µM]	.[11.6 µM]	.[11.6 µM]	.[9.22 µM]
CN(C)c1ccc(/C=N/NC(=S)NCc2ccco2)cc1	?	.	?	.	.	.
COC(=O)[C@H](CCSC)NC(=O)c1ccc(NC[C@@H](N)CS)cc1-c1ccccc1	/	.	/	/	/	/
CNC(=O)/C(C#N)=C\c1ccc(CNS(=O)(=O)c2ccccc2)o1	.	.	.	.	.	.
C/C(=N\Nc1ccc2nncn2n1)c1ccccn1	.	?	10µM	.	.	/
Cc1cc(NS(=O)(=O)c2ccc3nc(-c4ccccc4)[nH]c3c2)ccc1Br	?	/	/	?	7.9µM	/
CCN(CC)c1ccc(C=Nc2ccc(C#N)cc2)c(O)c1	?	.	?	.	.	.
O=C(O)c1cc(Br)ccn1	.	/	18µM	.	.	.[9.22 µM]
